Eleven compounds from ChEMBL document CHEMBL3988442, “University of Dundee, Small-Polar-MMV Screening Library” (2021) can be followed below.

What all share (design): scale not given: direction of the effect not stated beside the values
In assay [1] the target is Protein translocase subunit SecA (Escherichia coli (strain K12)) (UniProt P10408). Nature of the assay: Assay to Identify E. coli SecA ATPase Inhibitors. The format is functional. As to conditions: 30 µM.
In assay [2] the target is T1, Ubiquitin-activating enzyme e1, putative (Leishmania donovani (strain BPK282A1)) (UniProt E9BSI1).
T1 sequence (whole entry): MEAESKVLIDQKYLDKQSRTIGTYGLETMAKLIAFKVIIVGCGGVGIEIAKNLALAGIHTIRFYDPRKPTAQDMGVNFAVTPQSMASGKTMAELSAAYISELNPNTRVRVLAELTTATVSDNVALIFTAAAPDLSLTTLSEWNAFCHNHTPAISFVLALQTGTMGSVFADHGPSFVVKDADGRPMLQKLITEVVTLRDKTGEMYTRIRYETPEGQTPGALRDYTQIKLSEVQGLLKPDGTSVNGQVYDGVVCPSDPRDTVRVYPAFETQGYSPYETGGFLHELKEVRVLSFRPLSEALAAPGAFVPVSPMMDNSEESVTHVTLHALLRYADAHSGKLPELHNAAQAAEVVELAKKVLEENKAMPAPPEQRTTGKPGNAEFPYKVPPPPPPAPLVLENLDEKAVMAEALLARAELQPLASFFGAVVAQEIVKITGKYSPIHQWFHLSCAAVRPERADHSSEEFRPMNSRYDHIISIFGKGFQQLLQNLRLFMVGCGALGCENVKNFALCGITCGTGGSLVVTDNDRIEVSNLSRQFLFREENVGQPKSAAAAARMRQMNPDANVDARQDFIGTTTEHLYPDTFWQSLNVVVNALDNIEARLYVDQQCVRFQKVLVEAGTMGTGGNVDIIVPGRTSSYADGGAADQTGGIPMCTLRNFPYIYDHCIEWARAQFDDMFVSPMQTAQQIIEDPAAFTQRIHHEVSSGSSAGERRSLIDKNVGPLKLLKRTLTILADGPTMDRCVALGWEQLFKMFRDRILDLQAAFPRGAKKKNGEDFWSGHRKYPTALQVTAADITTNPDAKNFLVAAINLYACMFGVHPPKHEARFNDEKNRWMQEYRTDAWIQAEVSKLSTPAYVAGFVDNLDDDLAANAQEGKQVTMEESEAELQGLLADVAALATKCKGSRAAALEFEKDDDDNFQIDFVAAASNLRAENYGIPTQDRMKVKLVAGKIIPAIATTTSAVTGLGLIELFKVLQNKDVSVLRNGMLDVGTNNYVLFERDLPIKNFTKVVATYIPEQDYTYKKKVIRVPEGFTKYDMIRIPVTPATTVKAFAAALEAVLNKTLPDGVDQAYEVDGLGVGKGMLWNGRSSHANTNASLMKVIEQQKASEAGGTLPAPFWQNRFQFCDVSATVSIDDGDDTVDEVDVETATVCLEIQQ
Nature of the assay: Leishmania donovani Ubiquitin Activating Enzyme (LdE1). As to conditions: 30 µM. The format is functional.

In assay [3] the target is AMP-activated protein kinase, AMPK (Homo sapiens) (UniProt P54646+O43741+P54619+Q9UGJ0+Q9Y478+Q13131+Q9UGI9). The experiment in a line: AMP-dependent Kinase enzyme assay. An in vitro enzyme assay that detects ADP turnover that is directly proportional to AMPK activity. This uses naive AMPK that is activated during the assay with MK-8722. The format is functional. Conditions: 30 µM.

The target of assay [4] is Sialic acid-binding Ig-like lectin 9 (Homo sapiens) (UniProt Q9Y336). Nature of the assay: Hs-Siglec9 ALPHAscreen SOP 20170721. As to conditions: 10 µM.
Another assay deals with Trypanosoma cruzi. Nature of the assay: Trypanosoma cruzi phosphomannomutase and mannose-1-phosphate guanylyltransferase assay. The assay is classed as functional. Conditions: 10 µM.
The target in assay [5] is T2, Arginase-2, mitochondrial (Homo sapiens) (UniProt P78540).
T2 sequence (whole entry): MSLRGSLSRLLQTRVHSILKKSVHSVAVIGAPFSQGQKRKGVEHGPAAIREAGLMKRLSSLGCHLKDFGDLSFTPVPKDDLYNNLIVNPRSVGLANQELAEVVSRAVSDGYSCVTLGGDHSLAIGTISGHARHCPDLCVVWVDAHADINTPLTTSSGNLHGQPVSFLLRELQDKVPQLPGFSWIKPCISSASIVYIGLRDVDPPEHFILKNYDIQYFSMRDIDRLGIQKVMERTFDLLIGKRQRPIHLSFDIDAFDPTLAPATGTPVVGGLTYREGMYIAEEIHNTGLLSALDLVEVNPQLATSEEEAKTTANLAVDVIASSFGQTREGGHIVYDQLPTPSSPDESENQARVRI
Nature of the assay: in vitro enzyme assay to detect the production of urea directly proportional to the activity of Arginase II. Further: in the data most compounds retested in dose-response had high values. The format is functional. Conditions: 33.3 µM.

Assay [6] has as its target T3, Proteasome subunit beta (Trypanosoma cruzi) (UniProt O96673).
T3 sequence (whole entry): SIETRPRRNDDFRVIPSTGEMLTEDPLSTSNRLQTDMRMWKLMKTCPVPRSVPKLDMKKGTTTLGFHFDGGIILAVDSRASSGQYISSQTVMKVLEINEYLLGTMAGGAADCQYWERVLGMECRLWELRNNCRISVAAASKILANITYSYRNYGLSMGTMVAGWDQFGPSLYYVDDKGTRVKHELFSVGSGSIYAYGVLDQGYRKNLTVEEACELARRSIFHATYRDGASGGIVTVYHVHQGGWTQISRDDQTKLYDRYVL
The experiment in a line: Trypanosoma cruzi proteasome chymotrypsin-like activity (TcProtChymo) assay. Further: in the data most compounds retested in dose-response had high values. The format is functional. Conditions: 9.37 µM.

The species named for a further assay is Homo sapiens. The experiment in a line: To identify inhibition of the IFN signalling (Jak-Stat) pathway via expression of an eGFP reporter gene under the control of an IFN-stimulated response element (ISRE) containing MxA promoter. The assay is classed as functional. Conditions: 30 µM.
Assay [7] deals with T4, Tyrosyl-tRNA synthetase, putative (Trypanosoma cruzi (strain CL Brener)) (UniProt Q4DSP6).
T4 sequence (whole entry): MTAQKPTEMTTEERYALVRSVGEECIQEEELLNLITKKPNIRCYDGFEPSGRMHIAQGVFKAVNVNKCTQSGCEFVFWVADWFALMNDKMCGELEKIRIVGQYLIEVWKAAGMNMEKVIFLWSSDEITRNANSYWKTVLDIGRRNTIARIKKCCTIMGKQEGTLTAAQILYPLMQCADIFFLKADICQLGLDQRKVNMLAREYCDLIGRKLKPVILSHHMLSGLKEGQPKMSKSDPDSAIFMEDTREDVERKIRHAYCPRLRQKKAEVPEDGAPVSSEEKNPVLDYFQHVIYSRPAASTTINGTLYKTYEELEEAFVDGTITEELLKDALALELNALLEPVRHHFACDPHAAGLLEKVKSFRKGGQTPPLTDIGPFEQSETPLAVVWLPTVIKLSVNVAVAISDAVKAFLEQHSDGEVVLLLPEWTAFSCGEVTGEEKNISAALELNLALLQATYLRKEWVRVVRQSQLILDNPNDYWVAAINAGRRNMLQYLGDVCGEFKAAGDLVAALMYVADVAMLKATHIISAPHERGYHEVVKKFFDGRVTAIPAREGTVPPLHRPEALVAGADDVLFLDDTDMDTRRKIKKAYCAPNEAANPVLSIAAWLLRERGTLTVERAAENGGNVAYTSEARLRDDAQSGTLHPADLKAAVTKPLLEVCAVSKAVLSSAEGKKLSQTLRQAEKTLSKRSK
Nature of the assay: Trypanosoma cruzi tyrosyl tRNA synthetase (TcYRS) _High Tyrosine SOP. Further: in the data most compounds retested in dose-response had high values. The format is functional. Conditions: 30 µM.

Assay [8] addresses T4, Tyrosyl-tRNA synthetase, putative (Trypanosoma cruzi (strain CL Brener)). The experiment in a line: Trypanosoma cruzi tyrosyl tRNA synthetase (TcYRS) SOP. The assay is classed as functional. Conditions: 30 µM.
The target of assay [9] is Chromo domain-containing protein 1 (Saccharomyces cerevisiae (strain ATCC 204508 / S288c) (Baker's yeast)) (UniProt P32657). The experiment in a line: ScCHD-1 Enzyme Inhibition Assay. Further: in the data most compounds retested in dose-response had high values. The format is functional. Conditions: 30 µM.

Molecules are shown by their SMILES. For some of these results: Potency and affinity values are given separately.

Sequence of Protein translocase subunit SecA (Escherichia coli (strain K12)) (P10408 whole entry): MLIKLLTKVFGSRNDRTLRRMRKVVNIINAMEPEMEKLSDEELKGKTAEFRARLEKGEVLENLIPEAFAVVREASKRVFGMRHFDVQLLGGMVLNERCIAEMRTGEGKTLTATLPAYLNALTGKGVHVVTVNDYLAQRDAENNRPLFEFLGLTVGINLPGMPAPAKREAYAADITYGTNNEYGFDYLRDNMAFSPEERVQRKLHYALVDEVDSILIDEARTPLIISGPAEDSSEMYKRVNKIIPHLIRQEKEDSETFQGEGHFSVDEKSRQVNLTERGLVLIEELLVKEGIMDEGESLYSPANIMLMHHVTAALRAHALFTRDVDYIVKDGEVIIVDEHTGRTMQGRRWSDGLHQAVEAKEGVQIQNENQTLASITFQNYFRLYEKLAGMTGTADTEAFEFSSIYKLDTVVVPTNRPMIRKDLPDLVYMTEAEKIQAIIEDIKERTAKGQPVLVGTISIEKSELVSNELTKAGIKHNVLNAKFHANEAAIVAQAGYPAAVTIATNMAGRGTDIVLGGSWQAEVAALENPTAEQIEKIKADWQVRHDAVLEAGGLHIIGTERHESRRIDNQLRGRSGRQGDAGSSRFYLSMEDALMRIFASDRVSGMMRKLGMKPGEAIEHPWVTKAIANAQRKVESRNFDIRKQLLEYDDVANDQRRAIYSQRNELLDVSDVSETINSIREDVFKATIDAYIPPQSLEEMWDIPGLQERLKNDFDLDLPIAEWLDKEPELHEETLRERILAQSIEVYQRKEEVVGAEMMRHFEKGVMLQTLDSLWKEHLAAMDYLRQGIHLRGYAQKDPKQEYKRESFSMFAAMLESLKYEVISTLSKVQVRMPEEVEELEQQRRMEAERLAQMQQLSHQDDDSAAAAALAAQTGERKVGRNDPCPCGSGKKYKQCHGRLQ
Sequence of Chromo domain-containing protein 1 (Saccharomyces cerevisiae (strain ATCC 204508 / S288c) (Baker's yeast)) (P32657 whole entry, the tested form may be a part): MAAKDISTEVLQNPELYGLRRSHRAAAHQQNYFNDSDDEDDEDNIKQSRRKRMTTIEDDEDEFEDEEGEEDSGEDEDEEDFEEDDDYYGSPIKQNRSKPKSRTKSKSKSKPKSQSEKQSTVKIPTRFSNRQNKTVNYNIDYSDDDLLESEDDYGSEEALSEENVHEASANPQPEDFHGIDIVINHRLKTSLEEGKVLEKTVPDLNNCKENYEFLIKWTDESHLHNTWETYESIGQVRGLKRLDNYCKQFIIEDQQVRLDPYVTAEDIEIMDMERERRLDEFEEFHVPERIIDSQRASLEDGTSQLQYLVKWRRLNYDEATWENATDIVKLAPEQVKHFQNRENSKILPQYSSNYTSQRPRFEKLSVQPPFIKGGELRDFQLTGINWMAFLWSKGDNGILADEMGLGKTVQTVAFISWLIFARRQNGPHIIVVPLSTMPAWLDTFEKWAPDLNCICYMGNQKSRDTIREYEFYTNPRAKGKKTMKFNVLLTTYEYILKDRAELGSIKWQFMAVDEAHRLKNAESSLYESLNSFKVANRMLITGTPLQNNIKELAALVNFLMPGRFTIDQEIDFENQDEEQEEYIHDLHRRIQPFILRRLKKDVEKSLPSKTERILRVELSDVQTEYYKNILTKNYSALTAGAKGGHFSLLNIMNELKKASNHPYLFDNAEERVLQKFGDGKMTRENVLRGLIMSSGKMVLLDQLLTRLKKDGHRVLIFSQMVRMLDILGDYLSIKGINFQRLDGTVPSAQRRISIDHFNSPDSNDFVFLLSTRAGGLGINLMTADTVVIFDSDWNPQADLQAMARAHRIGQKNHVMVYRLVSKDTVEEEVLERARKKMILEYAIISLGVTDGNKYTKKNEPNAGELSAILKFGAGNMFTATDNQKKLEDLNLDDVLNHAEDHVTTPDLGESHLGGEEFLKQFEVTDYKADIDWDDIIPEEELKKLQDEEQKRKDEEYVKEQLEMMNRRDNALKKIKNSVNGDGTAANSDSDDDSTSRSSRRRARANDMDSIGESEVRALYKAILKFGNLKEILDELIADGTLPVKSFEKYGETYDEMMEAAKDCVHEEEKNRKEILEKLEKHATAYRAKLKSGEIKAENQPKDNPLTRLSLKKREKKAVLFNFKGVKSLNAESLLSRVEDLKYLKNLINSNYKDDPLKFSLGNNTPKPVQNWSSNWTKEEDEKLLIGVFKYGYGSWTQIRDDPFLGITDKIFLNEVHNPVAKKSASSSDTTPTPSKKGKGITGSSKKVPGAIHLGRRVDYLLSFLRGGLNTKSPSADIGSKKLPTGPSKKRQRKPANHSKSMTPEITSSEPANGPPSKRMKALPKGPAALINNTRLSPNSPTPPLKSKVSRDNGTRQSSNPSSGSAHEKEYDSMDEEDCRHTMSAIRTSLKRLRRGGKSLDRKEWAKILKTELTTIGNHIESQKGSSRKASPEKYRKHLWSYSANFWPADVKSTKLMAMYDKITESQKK
Sequence of Sialic acid-binding Ig-like lectin 9 (Homo sapiens) (Q9Y336 whole entry): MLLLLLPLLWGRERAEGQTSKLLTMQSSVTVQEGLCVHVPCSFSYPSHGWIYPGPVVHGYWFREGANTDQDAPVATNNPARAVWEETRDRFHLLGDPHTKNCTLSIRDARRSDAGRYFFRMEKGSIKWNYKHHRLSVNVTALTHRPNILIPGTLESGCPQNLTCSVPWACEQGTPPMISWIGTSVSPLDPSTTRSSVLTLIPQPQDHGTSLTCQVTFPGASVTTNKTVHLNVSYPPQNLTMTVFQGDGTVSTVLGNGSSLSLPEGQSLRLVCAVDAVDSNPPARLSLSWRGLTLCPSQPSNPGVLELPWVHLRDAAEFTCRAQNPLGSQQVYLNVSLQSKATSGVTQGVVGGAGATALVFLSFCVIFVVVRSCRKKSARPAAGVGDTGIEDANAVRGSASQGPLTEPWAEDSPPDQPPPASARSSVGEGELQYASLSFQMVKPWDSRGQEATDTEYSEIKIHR

As to `Cc1nc(CN2CCCC(N(C)Cc3nnsc3Cl)C2)no1` (stereo unspecified), the Percent Effect was -5.44% in assay [1]; 5.2% in assay [2]; 0.941% in assay [3]; -5.57% in assay [4]; 6.76% with Trypanosoma cruzi; -5.26% in assay [5]. The Percent Effect in assay [6] was 2.99%; in the assay filed under Homo sapiens it was -2.55%; in assay [7], 5.71%; in assay [8], 7.06%; in assay [9] it was -13.5%.
With `c1ccc(-c2cnc(CN3CCCC3Cn3cncn3)o2)cc1` (stereo unspecified), the Percent Effect is -2.46% in [1]; 5.06% in assay [2]; -0.0232% in [3]; -1.55% in [4]; -2.93% with Trypanosoma cruzi; 2.66% in assay [5]. For the same compound, the Percent Effect was -0.737% in assay [6]; 10.6% in the assay filed under Homo sapiens; 7.39% in assay [7]; 13.9% in assay [8]; -8.4% in [9].
For the compound `CCc1ncc2c(n1)CN(C(=O)COC)C2`, the Percent Effect in assay [1] is -3.52%; in assay [2] it was 8.22%; in assay [3], -3.13%; in assay [4], -3.99%; with Trypanosoma cruzi, 2.55%; in [5], 1.36%. The Percent Effect was 12.1% in assay [6]; 8.48% in the assay listed under Homo sapiens; 9.68% in assay [7]; 22.5% in assay [8]; -4.35% in [9].
As for `NCc1cnn(-c2ccccc2C(=O)NCCCn2ccnc2)c1`, the Percent Effect is -3.74% in assay [1]; 6.76% in assay [2]; 9.61% in assay [3]; -1.25% in assay [4]; -3.16% with Trypanosoma cruzi; -1.16% in assay [5]. Moreover, the Percent Effect was 0.312% in [6]; 4.01% in the assay filed under Homo sapiens; 7.53% in assay [7]; 11.7% in assay [8]; -2.44% in assay [9].
With `O=C(C1CC(=O)N(C2CCCC2)C1)N1CCN(CCn2cccc2)CC1` (stereo unspecified), the Percent Effect is -3.53% in [1]; 13.3% in [2]; -5.45% in assay [3]; 19.8% in [4]; 2.82% with Trypanosoma cruzi; 13.5% in assay [5]. In addition, the Percent Effect is 16.9% in assay [6]; 23% in the assay listed under Homo sapiens; 3.83% in [7]; 13.6% in assay [8]; -7.64% in assay [9].
In the case of `CN(C)CC(=O)N1CCCC2(CCC(=O)N(CCc3c[nH]cn3)C2)C1` (stereo unspecified), the Percent Effect was -1.9% in [1]; 15.6% in assay [2]; -0.193% in assay [3]; 10.6% in assay [4]; 1.48% in the assay on Trypanosoma cruzi; -45.5% in assay [5]. The Percent Effect is 11% in assay [6]; -2.33% in the assay listed under Homo sapiens; 9.68% in assay [7]; 16.1% in assay [8]; -1.67% in assay [9].
On to `CN(CC(N)=O)S(=O)(=O)c1ccc(F)cc1Cl`, for which the Percent Effect in assay [1] is -4.21%; in [2], -5.48%; in assay [3], 0.145%; in assay [4] it was 5.52%; in the assay with Trypanosoma cruzi, -0.794%; in assay [5], 0.399%. Besides, the Percent Effect was 6.59% in [6]; 16.6% in the assay filed under Homo sapiens; 13.5% in assay [7]; 21% in assay [8]; -3.16% in assay [9].
For `c1cnn(C2CN(Cc3nc(-c4ccsc4)no3)C2)c1`, the Percent Effect is -3.15% in [1]; -10.5% in assay [2]; -7.01% in [3]; 2.96% in assay [4]; 8.27% with Trypanosoma cruzi; 1.15% in [5]. Moreover, the Percent Effect in [6] was 12.7%; in the assay listed under Homo sapiens it was -0.515%; in assay [7], 4.41%; in assay [8], 12.2%; in [9], -4.96%.
Turning to `CC(C)C(=O)NCC(=O)N(C)C1CCCN(C2Cc3ccccc3C2)C1` (stereo unspecified), the Percent Effect in assay [1] is 0.272%; in assay [2], 8.11%; in assay [3], -4.7%; in assay [4], 3.43%; with Trypanosoma cruzi, -3.48%; in assay [5], 0.476%. For the same compound, the Percent Effect in assay [6] was 14.3%; in the assay listed under Homo sapiens it was 11.7%; in assay [7] it was -1.59%; in [8], -26.8%; in [9], -2.54%.
For the compound `Cc1nccn1C1CCCN(C(=O)c2cc3ccccc3[nH]2)C1` (stereo unspecified), the Percent Effect is -6.7% in assay [1]; 2.53% in [2]; -10.1% in assay [3]; 1.72% in [4]; -2.74% in the assay on Trypanosoma cruzi; 0.76% in [5]. Also, the Percent Effect in [6] is -4.83%; in the assay filed under Homo sapiens, 27.9%; in assay [7] it was -2.46%; in [8], -3.8%; in assay [9], -6.65%.
`Cc1nn(C)c(Cl)c1C1CCCN1c1ncnc2sccc12` (stereo unspecified): the Percent Effect was -6.84% in [1]; -2.67% in assay [2]; -2.13% in assay [3]; 8.98% in assay [4]; 5.36% in the assay with Trypanosoma cruzi; 7.29% in [5]. The Percent Effect in assay [6] was 1.4%; in the assay listed under Homo sapiens, 35.8%; in assay [7] it was 0.546%; in assay [8], 3.7%; in [9], 0.644%.
